Where “and” joins values, the source holds several entries; their conditions need not be identical. Identical values can stand only once. A structure can be active in one record and inactive in another. Calls of active or inactive are those of the source. Rule as the data show it: active = remaining activity below about 50%; inactive = the rest.
Target: Phospholipase D2 (Homo sapiens) (UniProt O14939)
Experiment: cellular phospholipase D2 activity inhibition – cell-based, HEK293, single concentration (AID 602143);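 also: tested at 200 nM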
Conditions: HEK293 cellular PLD2 activity, percent of control; stronger effect = lower value

Sequence of Phospholipase D2 (Homo sapiens) (O14939 whole entry, looked up): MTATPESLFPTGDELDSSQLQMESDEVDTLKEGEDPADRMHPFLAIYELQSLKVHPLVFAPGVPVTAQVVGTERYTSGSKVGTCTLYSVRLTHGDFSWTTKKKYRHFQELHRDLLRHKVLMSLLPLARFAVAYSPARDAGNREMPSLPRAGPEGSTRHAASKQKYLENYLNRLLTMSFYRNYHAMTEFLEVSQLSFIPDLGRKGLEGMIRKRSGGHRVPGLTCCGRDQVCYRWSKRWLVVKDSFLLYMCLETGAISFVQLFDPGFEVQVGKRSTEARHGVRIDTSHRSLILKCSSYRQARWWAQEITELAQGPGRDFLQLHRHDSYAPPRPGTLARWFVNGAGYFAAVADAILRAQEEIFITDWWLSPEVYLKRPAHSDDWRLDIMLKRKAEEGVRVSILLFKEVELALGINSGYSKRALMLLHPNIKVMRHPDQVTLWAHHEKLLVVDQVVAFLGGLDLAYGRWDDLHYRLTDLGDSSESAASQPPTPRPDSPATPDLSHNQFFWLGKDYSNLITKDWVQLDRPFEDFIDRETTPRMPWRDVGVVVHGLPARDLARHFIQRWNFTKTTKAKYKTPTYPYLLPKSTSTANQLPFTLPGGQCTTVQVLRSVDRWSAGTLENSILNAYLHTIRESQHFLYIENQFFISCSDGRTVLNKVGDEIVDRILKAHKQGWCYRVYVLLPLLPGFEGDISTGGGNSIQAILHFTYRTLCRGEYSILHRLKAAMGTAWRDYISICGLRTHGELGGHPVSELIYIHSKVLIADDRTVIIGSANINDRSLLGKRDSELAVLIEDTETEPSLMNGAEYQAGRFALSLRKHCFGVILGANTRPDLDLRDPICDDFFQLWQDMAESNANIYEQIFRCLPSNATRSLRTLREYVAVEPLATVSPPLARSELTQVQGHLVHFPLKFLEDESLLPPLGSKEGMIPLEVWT
Sequence of Phospholipase D2 (Homo sapiens) (O14939 whole entry, looked up): as above

| SMILES | remaining activity |
| --- | --- |
| CCOC(=O)CCN1CCC2(CC1)C(=O)NCN2c1ccccc1 | 91.6% (inactive) |
| C[C@@H](CN1CCC2(CC1)C(=O)NCN2c1ccc(F)c(F)c1)NC(=O)c1cc2ccccc2[nH]1 | 0% (active) |
| O=C(NCCN1CCC2(CC1)C(=O)NCN2c1cccc(Cl)c1)c1ccc2ccccc2c1 | 72% (inactive) |
| O=C(CCN1CCC2(CC1)C(=O)NCN2c1ccccc1)Nc1ccc(F)cc1 | 119% (inactive) |
| Cc1ccccc1C(=O)NCCN1CCC2(CC1)C(=O)NCN2c1cccc(F)c1 | 115% (inactive) |
| CCCCCC(=O)NCCN1CCC2(CC1)C(=O)NCN2c1cccc(F)c1 | 80.7% (inactive) |
| O=C(c1ccc2ccccc2c1)N1CCCC1CN1CCC(n2c(=O)[nH]c3ccccc32)CC1 (stereo not drawn) | 49.9% (active) and 63.2% (inactive) |
| O=C(NCCN1CCC2(CC1)C(=O)NCN2c1ccccc1)c1cccnn1 | 88.2% (inactive) |
| O=C(c1cnc2ccccc2c1)N1CCC[C@@H]1CN1CCC2(CC1)C(=O)NCN2c1ccccc1 | 106% (inactive) |
| O=C(NCCN1CCC2(CC1)C(=O)NCN2c1ccccc1)c1cc(-c2ccccc2)no1 | 88.3% (inactive) |
| O=C(c1cccc(F)c1)N(CCN1CCC2(CC1)C(=O)NCN2c1cccc(F)c1)C(=O)c1cccc(F)c1 | 71.6% (inactive) |
| O=C(NCCN1CCC2(CC1)C(=O)NCN2c1ccc(F)c(F)c1)c1ccc(Cl)cc1 | 55.3% (inactive) |
| C[C@@H](CN1CCC2(CC1)C(=O)NCN2c1ccccc1)NC(=O)c1ccc(F)c(F)c1 | 54.7% (inactive) |

Source: PubChem BioAssay AID602143 (Vanderbilt Specialized Chemistry Center, 2011)
